The full list was thinned out, with hits kept by preference.
PGK inhibitor: qHTS Assay to Find Inhibitors of Phosphoglycerate Kinase; AID 602233, 2012; PGK/GAPDH coupled, Kinase-Glo luminescence, 60 min; 0.043% of 380,000 active; Phosphoglycerate kinase, glycosomal (Trypanosoma brucei brucei), P07378; Potency, µM (top dose mostly 57.5 µM), inactives show at the top dose activity change, negative = inhibition, usual class: inhibitors; also: potency is read from the fitted curve at half-maximal effect; nearly all actives have a fitted effect of over 60% in size
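Luminescent ATP detection (Kinase-Glo Plus) follows a 60-minute room-temperature incubation, with wells lacking PGK as controls. Buffer: 100 mM TEA (pH 7.6), 5 mM MgCl2, 0.01% Tween-20. Coupling enzyme GAPDH (100 nM final) supplies unstable 1,3-BPG in-well.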
PI4K2A inh: qHTS for small molecular inhibitors of PI4K2A; purified PI4K2A, ADP-Glo luminescence, 1 h; stronger effect = lower value; activity change, negative = inhibition, % at 76.9 µM; 0.13% of 420,000 active; AID 1346378, 2018; in the data active = activity change below about -50%; inconclusive = mostly about -30% to -49%;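 also: -100% = wells without enzyme as full effect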
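PI4K2A activity was measured by ADP-Glo luminescence: enzyme (4 ug/mL stock) and phosphatidylinositol (1.2 mM stock) in Tris pH 7.5/MgCl2/EGTA/Triton X-100 buffer were reacted with ATP (300 microM stock) for one hour at ambient temperature.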
Pin1 inhibitor: qHTS Assay to Find Inhibitors of Pin1; Pin1 FP peptide displacement, HiFluor488, 10 min; Potency, µM (doses to about 115 µM), without a hit: at the top dose activity, negative = inhibition, most hits filed as inhibitors; 0.009% of 390,000 active; AID 504891, 2011; active = well fitted inhibition curve with a large enough effect in the polarisation, with a control signal flat, not every such curve was filed as active; inconclusive = small, poorly fitted or top-dose-only effect, or effect the other way, or a change in a side signal; inactive = no such curve, though single readings can be large or run the other way; the % refers to the polarisation; also: potency is read from the fitted curve at half-maximal effect
Target sequence (Q13526 whole entry, looked up): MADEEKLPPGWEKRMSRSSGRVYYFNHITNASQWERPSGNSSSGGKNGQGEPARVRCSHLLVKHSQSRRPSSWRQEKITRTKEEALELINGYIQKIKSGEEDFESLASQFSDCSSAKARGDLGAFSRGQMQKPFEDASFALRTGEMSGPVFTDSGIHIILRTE
PI5P4Ka inh: qHTS for Inhibitors of phosphatidylinositol 5-phosphate 4-kinase (PI5P4K); Phosphatidylinositol 5-phosphate 4-kinase type-2 alpha (Homo sapiens), P48426; PI5P4Kalpha enzyme, ADP-Glo luminescence, 60 min; stronger effect = lower value; max response, %; 1.2% of 330,000 active; active = max response of -50% or lower; inconclusive = between -30% and -50%; inactive = -30% or higher; also: value at the top dose of about 77 µM
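Quantitative HTS of the MLSMR library against PI5P4Kalpha with substrate. ATP added last at 5 microM final; room temperature, 60 minutes. Remaining ATP depleted, ADP converted and read as luminescence.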
Tb PFK block: qHTS Assay to Find Inhibitors of T. brucei phosphofructokinase; Potency, µM (top dose mostly 57.5 µM), inactives show at the top dose activity, negative = inhibition, actives largely listed as inhibitors; 0.17% of 330,000 active; T. brucei PFK, ADP-Glo luminescence;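 also: potency is read from the fitted curve at half-maximal effect; 0% = uninhibited 1x PFK enzyme wells and -100% = no-enzyme wells; nearly all actives have a fitted effect of over 60% in size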
Target sequence (O15648 whole entry, looked up): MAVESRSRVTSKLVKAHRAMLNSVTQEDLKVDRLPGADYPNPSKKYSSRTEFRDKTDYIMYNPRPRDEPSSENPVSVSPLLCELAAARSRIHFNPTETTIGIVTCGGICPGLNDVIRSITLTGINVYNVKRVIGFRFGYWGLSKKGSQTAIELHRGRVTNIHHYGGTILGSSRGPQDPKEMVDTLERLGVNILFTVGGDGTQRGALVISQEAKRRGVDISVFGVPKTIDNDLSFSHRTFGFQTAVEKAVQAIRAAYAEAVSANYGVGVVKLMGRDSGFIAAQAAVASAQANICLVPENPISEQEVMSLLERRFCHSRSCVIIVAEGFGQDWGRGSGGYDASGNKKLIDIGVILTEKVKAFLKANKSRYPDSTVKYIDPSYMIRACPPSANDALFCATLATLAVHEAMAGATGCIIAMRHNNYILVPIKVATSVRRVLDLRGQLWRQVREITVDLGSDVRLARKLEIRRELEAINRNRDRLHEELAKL
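Activity is normalized to no-enzyme wells (full inhibition) and 1.25 nM enzyme wells (no inhibition). Reaction: 0.5 mM F6P, 0.1 mM ATP, 45 min RT, ADP-Glo luminescence; concentration-response curves fitted and classed by quality.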
Active calls of the source: *; i = inactive; ? = inconclusive; / = not tested or not shown; ! = a repeat was not active. Unless noted, calls follow the shape of the dose curve; as a rule, active = well fitted curve in the direction sought with a large enough effect; inconclusive = small, poorly fitted or top-dose-only effect, or another doubt; inactive = no such curve, though single readings can be large; an effect the other way counts as inactive or inconclusive. Unless noted, % is scaled to controls: 0 for no effect and ±100 for the full control effect.

SMILES	PGK inhibitor	PI4K2A inh	Pin1 inhibitor	PI5P4Ka inh	Tb PFK block
NNc1ccc([N+](=O)[O-])c2[nH][nH]c(=O)c12	?	-16.9	/	-82.6*	/
O=C(CSc1nnc(-c2ccccc2)o1)c1nnc(-c2ccccc2)o1	-3.0%	-19.5	48.6%	-52.8*	1.0%
CCOc1ccc(C(=O)Nc2ccc3c(c2)OCCO3)cc1Br	8.7%	0.4	10.0%	/	/
CC(C)N(C(=O)N1CCC(c2nc(-c3ccncc3)no2)CC1)C(C)C	7.0%	-71.8*	-6.0%	/	-8.7%
O=S(=O)(O)c1cccc(N=Nc2c(O)ccc3ccccc23)c1	-13.2%	-12.3	?	-54.3*	27.3%
NC(CO)C(=O)NNCc1ccc(O)c(O)c1O (stereo unspecified)	-4.5%	-1.9	-7.5%	-54.2*	-16.1%
Cc1cc(Cl)nc(-c2ccccc2)n1	-7.6%	2.3	3.3%	6.9	-0.4%
Cc1c(C(=O)N/N=C/c2ccc(-c3ccccc3[N+](=O)[O-])o2)sc(N)c1C#N	-1.3%	-4.5	?	-52.7*	0.9%
O=C1NC(=S)N/C1=C/c1cccn1-c1ccc([N+](=O)[O-])cc1	10.0%	-15.8	?	-54.7*	17.0%
O=C1C2C3C=CC(CC3)C2C(=O)N1c1nccs1 (stereo unspecified)	?	-1.4	0.7%	-62.4*	?
CC(=O)Nc1ccc(S(=O)(=O)NC(CC(=O)N(C)Cc2ccccc2)C(C)C)cc1 (stereo unspecified)	4.1%	2.5	-4.2%	-53.2*	-3.2%
COCCn1c(=S)[nH]c2cc(C(=O)NC(C)C)ccc2c1=O	i	3.4	-10.1%	0.3	5.9%
O=C(O)c1cc(S(=O)(=O)Nc2ccc3oc(=O)sc3c2)ccc1O	-10.2%	-67.6*	?	-59.7*	-27.2%
Oc1[nH]c(=S)sc1/C=C1\C(c2ccccc2)=Nc2ccccc21	-1.0%	0.3	58.6%	-73.7*	0.0%
CCC(Sc1ccc2nnc(-c3cccnc3)n2n1)C(=O)O (stereo unspecified)	i	-13.8	-3.2%	-58.3*	0.8%
C=CCn1c(SC(F)F)nc2scc(-c3ccco3)c2c1=O	-2.3%	7.4	-3.4%	11.2	1.1%
Cc1nc(S/C(=C/c2ccc(-c3ccc(C(=O)O)cc3)o2)C(=O)O)n[nH]1	-8.9%	-8.9	62.3%	-69.7*	1.0%
COc1ccc(C(CC(=O)N2CCCC2)c2c(OC)cc(OC)c3c(-c4ccccc4)cc(=O)oc23)cc1 (stereo unspecified)	-29.0%	-3.7	?	?	-11.5%
CC1CCCCN1CCNC(=O)CN1C(=O)CSc2ccc(S(=O)(=O)N3CCCCC3)cc21 (stereo unspecified)	-0.1%	4.2	-0.3%	-2.0	-4.8%
CCN(C(=O)c1cc2ccccc2o1)C12CC3CC(CC(C3)C1)C2	/	/	/	/	6.1%
COCCNC(=O)/C(C#N)=C/C=C/c1ccccc1	i	-3.9	-1.6%	-6.1	-0.7%
Cc1ccc(NC(=O)NC2CCCCC2)cc1Cl	-4.5%	-71.0*	-2.1%	/	12.4%
CSCc1c(C(=O)OCC(=O)c2ccc[nH]2)oc2ccccc12	0.5%	-10.6	19.7%	-76.0*	-1.7%
Cc1ccc(OCC(=O)Nc2cc(C(=O)O)cc(C(=O)O)c2)cc1C	-4.8%	-1.9	3.9%	-55.0*	?
CC(=NCc1cccnc1)C1=C(O)c2ccccc2C1=O	-7.7%	-53.6*	-1.2%	-1.4	1.2%
SMILES	PGK inhibitor	PI4K2A inh	Pin1 inhibitor	PI5P4Ka inh	Tb PFK block
Cc1cc(-c2nc3ncccc3o2)ccc1NC(=O)c1ccc([N+](=O)[O-])o1	-1.2%	-0.1	66.4%	-58.2*	/
O=C(/C=C\Nc1ccc2c(c1)OCO2)c1ccc2c(c1)OCO2	-2.3%	-20.4	28.8%	-59.4*	0.2%
CCOC1=C/C(=C/c2c(N)n3oc(C)cc3nc2=O)C=CC1=O	/	/	/	/	1.0%
CC1=C(C#N)C(=O)NC(=O)/C1=C\c1ccc(-c2ccc(C)cc2[N+](=O)[O-])o1	-1.0%	-6.4	?	-74.9*	19.4%
O=C(NCCc1c[nH]c2ccccc12)OCc1cn(Cc2cccc(Cl)c2)nn1	/	5.3	/	/	/
Clc1ncnc2[nH]ccc12	0.7%	-15.0	5.6%	6.0	/
Cc1cc(C)n2c(SCC(=O)N(CCC#N)c3ccc4c(c3)OCCO4)nnc2n1	-20.4%	-21.0	/	-61.4*	/
CCCCCC(=O)Cc1cc(O)cc2c1C(=O)Oc1cc(O)c(C(=O)O)c(CCCCC)c1O2	-24.1%	-1.5	/	-75.6*	-0.3%
CCn1c(COc2ccccc2C)nnc1SCC(=O)O	-4.1%	6.0	-2.7%	/	0.6%
Cc1ccc(C(=O)n2nc(-c3ccco3)nc2N)cc1	-2.8%	21.2	6.2%	0.9	-2.3%
Cc1ccccc1-c1cc(=O)c2c(O)cccc2o1	i	-2.8	2.6%	3.9	4.3%
O=C(CN1C2CCCC1CC(NC(=O)c1ccco1)C2)Nc1ccccc1 (stereo unspecified)	4.1%	-1.8	2.9%	4.5	-6.0%
COc1ccc(NCc2cc(=O)[nH]c3ccccc23)cc1	-4.4%	3.1	-5.4%	-0.3	0.5%
CC1(C)CC(=O)C(C=Nc2ccc3c(c2)OCO3)=C(O)C1	-8.4%	-4.9	-5.9%	/	22.0%
COc1ccccc1NC(=O)/C(=C/c1ccncc1)NC(=O)c1ccccc1	1.0%	5.3	-3.7%	-0.4	0.8%
O=C(O)c1cc(N=Cc2c(O)c3ccccc3oc2=O)ccc1O	-10.4%	-12.1	-3.2%	-65.3*	4.5%
O=C1C(=Cc2ccc(F)cc2)CCc2ccccc21	/	-72.8*	/	?	/
O=C1NN=C(CSc2n[nH]c(=S)s2)CS1	-12.0%	-7.8	6.1%	-55.4*	-1.2%
COc1cccc(NC(=O)COC(=O)c2c(C)noc2C)c1	-0.8%	-3.0	-0.4%	-10.9	-5.7%
CCCCn1c(N)c(N(CC)C(=O)c2cc(C)cc(C)c2)c(=O)[nH]c1=O	i	13.0	-11.0%	2.4	-0.5%
O=C1C(Nc2ccc(O)cc2)=C/C(=N/S(=O)(=O)c2cccs2)c2ccccc21	?	?	-1.4%	-15.8	-8.2%
COc1ccc(C)cc1NC(=O)CN(Cc1nnc(-c2ccc(Cl)cc2)o1)C1CCCC1	-1.4%	2.8	37.4%	0.3	10.1%
O=C(CSc1ncnc2scc(-c3ccccc3)c12)Nc1ccc(C(=O)O)cc1	-2.4%	2.4	-0.4%	-84.6*	-4.5%
COc1ccc(S(=O)(=O)Nc2ccc(C)c(C)c2)cc1	/	/	0.7%	/	/
